Measured values as given in PubChem BioAssay (Tox21).
Records with an inconclusive call do not appear. Where a call stands in place of a potency, no number is given. Calls of active or inactive are those of the source. Unless noted, calls come from the whole dose curve; as a rule, active = well fitted curve in the direction sought with a large enough effect in the repeat runs; inconclusive = weak or mixed curves; inactive = no such curve, though single readings can be large; an effect the other way counts as inactive or inconclusive.

What was measured:
[1] = qHTS RealTime-Glo MT Cell Viability Assay in HEK293 cells - 0 hour (AID 1224880); settings: RealTime-Glo luminescence; series mostly up to 76.8 µM; note: top concentration of the series differs between compounds; nearly all actives have a fitted effect of over 45% in size
Summary of the method: (§1)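 qHTS format; HEK293 cells with NanoLuc/prosubstrate reagent, 37 C/5% CO2 for 5 h pre-dosing; compounds 23 nL in DMSO; luminescence at each time point reflects viable cells.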

[2] = A CellTox Green Cytotoxicity Assay to monitor cytotoxicity in HEK293 cells - 32 hour (AID 1224881); settings: CellTox Green fluorescence; series mostly up to 76.8 µM; note: nearly all actives have a fitted effect of over 40% in size
Summary of the method: (§2)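 Each value comes from one timepoint of a single continuous run in which HEK293 cells with CellTox Green were exposed to compound for up to 40 h at 37 C, dye fluorescence rising with cell death.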

[3] = A CellTox Green Cytotoxicity Assay to monitor cytotoxicity in HepG2 cells - 0 hour (AID 1224882); settings: CellTox Green fluorescence; series mostly up to 76.8 µM; note: nearly all actives have a fitted effect of over 35% in size
Summary of the method: (§3)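 Continuous culture of HepG2 cells with a membrane-impermeant DNA dye; rising fluorescence marks dead cells. Compound exposure lasted up to 40 h at 37 C, with reads every 8 h from 0 h.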

[4] = A CellTox Green Cytotoxicity Assay to monitor cytotoxicity in HEK293 cells - 8 hour (AID 1224884); settings: CellTox Green fluorescence; series mostly up to 76.8 µM; note: nearly all actives have a fitted effect of over 35% in size
Summary of the method: as §2

[5] = qHTS RealTime-Glo MT Cell Viability Assay in HepG2 cells - 16 hour (AID 1224885); settings: RealTime-Glo luminescence; series mostly up to 76.8 µM; note: nearly all actives have a fitted effect of over 50% in size
Summary of the method: (§4)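 Real-time, nonlytic viability: 600 HepG2 cells/well mixed with NanoLuc enzyme plus prosubstrate; 5 h settle, compound (DMSO) added by pintool; luminescence monitored over 40 h at 37 C.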

[6] = qHTS RealTime-Glo MT Cell Viability Assay in HEK293 cells - 24 hour (AID 1224886); settings: RealTime-Glo luminescence; series mostly up to 76.8 µM; note: top concentration of the series differs between compounds; nearly all actives have a fitted effect of over 50% in size
Summary of the method: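 Cells + reagent dispensed (600 cells/well, HEK293) → 5 h at 37 C/5% CO2 → 23 nL compound in DMSO pinned → 40 h at 37 C → luminescence read at 0, 8, 16, 24, 32, 40 h.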

[7] = qHTS RealTime-Glo MT Cell Viability Assay in HEK293 cells - 8 hour (AID 1224887); settings: RealTime-Glo luminescence; series mostly up to 76.8 µM; note: top concentration of the series differs between compounds; nearly all actives have a fitted effect of over 50% in size
Summary of the method: as §1

[8] = qHTS RealTime-Glo MT Cell Viability Assay in HepG2 cells - 0 hour (AID 1224889); settings: RealTime-Glo luminescence; series mostly up to 76.8 µM; note: nearly all actives have a fitted effect of over 50% in size
Summary of the method: as §4

[9] = qHTS assay to identify small molecule antagonists of the estrogen receptor alpha (ER-alpha) signaling pathway using the BG1 cell line in the presence of 0.1 nM 17-beta-estradiol - cell viability counter screen (AID 1259241); settings: VM7Luc4E2 (BG1) viability, CellTiter-Fluor protease, 22 h, 0.1 nM estradiol agonist added; series mostly up to 92.4 µM; note: nearly all actives have a fitted effect of over 40% in size
Summary of the method: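 Cells were plated and left 24 hr, compounds in DMSO were pinned in, 17beta-estradiol was added to 0.1 nM final, and after 22 hr CellTiter-Fluor reagent was added for 30 min before fluorescence was read.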

[10] = qHTS assay to identify small molecule antagonists of the androgen receptor (AR) signaling pathway using the MDA cell line in the presence of 0.5 nM R1881 - cell viability counter screen (AID 1259242); settings: MDA-kb2 viability, CellTiter-Fluor protease fluorescence, 16 h; series mostly up to 92.4 µM; note: nearly all actives have a fitted effect of over 45% in size
Summary of the method: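 Fluorescence from CellTiter-Fluor, which reports protease activity of live cells, was read 30 min after reagent addition to MDA-kb2 cells that had been incubated 16 hr with compound and 0.5 nM R1881.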

[11] = molecular target: Estrogen receptor (Homo sapiens) (UniProt P03372); experiment: qHTS assay to identify small molecule antagonists of the estrogen receptor alpha (ER-alpha) signaling pathway using the BG1 cell line in the presence of 0.1 nM 17-beta-estradiol (AID 1259244); settings: VM7Luc4E2 (BG1) ERE-luciferase, antagonist mode, 0.1 nM E2, 22 h; series mostly up to 92.4 µM; note: nearly all actives have a fitted effect of over 50% in size
Sequence of Estrogen receptor (Homo sapiens) (P03372 whole entry, looked up): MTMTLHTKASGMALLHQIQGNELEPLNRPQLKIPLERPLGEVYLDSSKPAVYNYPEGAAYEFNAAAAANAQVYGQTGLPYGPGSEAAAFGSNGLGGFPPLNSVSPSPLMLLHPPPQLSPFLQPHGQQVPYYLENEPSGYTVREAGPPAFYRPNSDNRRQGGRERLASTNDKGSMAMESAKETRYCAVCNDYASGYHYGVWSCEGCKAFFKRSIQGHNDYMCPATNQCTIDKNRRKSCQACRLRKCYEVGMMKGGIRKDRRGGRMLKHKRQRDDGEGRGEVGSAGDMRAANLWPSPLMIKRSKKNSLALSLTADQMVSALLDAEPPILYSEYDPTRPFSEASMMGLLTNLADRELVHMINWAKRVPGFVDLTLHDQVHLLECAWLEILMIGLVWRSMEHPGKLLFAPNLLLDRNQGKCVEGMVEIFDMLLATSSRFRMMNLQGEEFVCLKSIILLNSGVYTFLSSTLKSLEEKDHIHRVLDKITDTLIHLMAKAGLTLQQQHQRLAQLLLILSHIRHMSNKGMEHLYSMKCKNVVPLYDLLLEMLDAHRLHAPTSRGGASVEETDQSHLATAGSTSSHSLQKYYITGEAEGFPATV
Summary of the method: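 Quantitative high-throughput screen in VM7Luc4E2 cells: compound plus 0.1 nM E2 (final), 22 h, 37C, 5% CO2; ONE-Glo added, 30 min room temperature, luminescence measured.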

[12] = qHTS assay to identify small molecule HDAC inhibitors (AID 1259364); settings: HCT-116 HDAC-Glo I/II luminescence, 2 h; series mostly up to 92.4 µM; note: top concentration of the series differs between compounds; nearly all actives have a fitted effect of over 45% in size
Summary of the method: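 Endogenous HDAC class I/II activity was measured in wild-type HCT-116 cells by HDAC-Glo luminescence after 2 h compound treatment.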

[13] = qHTS assay to identify small molecule HDAC inhibitors - cell viability counter screen (AID 1259365); settings: HCT-116 viability, CellTiter-Glo ATP luminescence, 2 h; series mostly up to 92.4 µM; note: nearly all actives have a fitted effect of over 50% in size
Summary of the method: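 Counter screen in wild-type HCT-116 cells: compounds dissolved in DMSO are pin-transferred onto overnight-plated cells and left 2hr at 37C. ATP-based CellTiter-Glo luminescence then measures viable cells.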

[14] = A CellTox Green Cytotoxicity Assay to monitor cytotoxicity in HepG2 cells - 40 hour (AID 1224879); settings: CellTox Green fluorescence; series mostly up to 76.8 µM; note: nearly all actives have a fitted effect of over 40% in size; note: potency is the fitted concentration of half-maximal effect
Summary of the method: as §3

[15] = A CellTox Green Cytotoxicity Assay to monitor cytotoxicity in HepG2 cells - 32 hour (AID 1224883); settings: CellTox Green fluorescence; series mostly up to 76.8 µM; note: nearly all actives have a fitted effect of over 50% in size
Summary of the method: as §3

[16] = A CellTox Green Cytotoxicity Assay to monitor cytotoxicity in HEK293 cells - 16 hour (AID 1224888); settings: CellTox Green fluorescence; series mostly up to 76.8 µM; note: nearly all actives have a fitted effect of over 35% in size
Summary of the method: as §2

[17] = A CellTox Green Cytotoxicity Assay to monitor cytotoxicity in HepG2 cells - 8 hour (AID 1224890); settings: CellTox Green fluorescence; series mostly up to 76.8 µM; note: nearly all actives have a fitted effect of over 45% in size
Summary of the method: as §3

[18] = qHTS assay to identify small molecule phospholipidosis (PLD) inducers (AID 1259344; active = well fitted curve in the direction sought with a large enough effect; an effect the other way counts as inactive or inconclusive); settings: HepG2 phospholipidosis, LipidTOX Red imaging, 24 h; series mostly up to 38.3 µM
Summary of the method: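 HepG2 cells grown on collagen I take up LipidTOX Red while exposed to compound for 24 h; after fixation they are imaged at 20x and pit metrics are extracted.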

[19] = molecular target: Androgen receptor (Homo sapiens) (UniProt P10275); experiment: qHTS assay to identify small molecule antagonists of the androgen receptor (AR) signaling pathway using the MDA cell line in the presence of 0.5 nM R1881 (AID 1259243); settings: MDA-kb2 MMTV-luciferase, R1881 0.5 nM, 16 h; series mostly up to 92.4 µM; note: nearly all actives have a fitted effect of over 50% in size
Sequence of Androgen receptor (Homo sapiens) (P10275 whole entry, looked up): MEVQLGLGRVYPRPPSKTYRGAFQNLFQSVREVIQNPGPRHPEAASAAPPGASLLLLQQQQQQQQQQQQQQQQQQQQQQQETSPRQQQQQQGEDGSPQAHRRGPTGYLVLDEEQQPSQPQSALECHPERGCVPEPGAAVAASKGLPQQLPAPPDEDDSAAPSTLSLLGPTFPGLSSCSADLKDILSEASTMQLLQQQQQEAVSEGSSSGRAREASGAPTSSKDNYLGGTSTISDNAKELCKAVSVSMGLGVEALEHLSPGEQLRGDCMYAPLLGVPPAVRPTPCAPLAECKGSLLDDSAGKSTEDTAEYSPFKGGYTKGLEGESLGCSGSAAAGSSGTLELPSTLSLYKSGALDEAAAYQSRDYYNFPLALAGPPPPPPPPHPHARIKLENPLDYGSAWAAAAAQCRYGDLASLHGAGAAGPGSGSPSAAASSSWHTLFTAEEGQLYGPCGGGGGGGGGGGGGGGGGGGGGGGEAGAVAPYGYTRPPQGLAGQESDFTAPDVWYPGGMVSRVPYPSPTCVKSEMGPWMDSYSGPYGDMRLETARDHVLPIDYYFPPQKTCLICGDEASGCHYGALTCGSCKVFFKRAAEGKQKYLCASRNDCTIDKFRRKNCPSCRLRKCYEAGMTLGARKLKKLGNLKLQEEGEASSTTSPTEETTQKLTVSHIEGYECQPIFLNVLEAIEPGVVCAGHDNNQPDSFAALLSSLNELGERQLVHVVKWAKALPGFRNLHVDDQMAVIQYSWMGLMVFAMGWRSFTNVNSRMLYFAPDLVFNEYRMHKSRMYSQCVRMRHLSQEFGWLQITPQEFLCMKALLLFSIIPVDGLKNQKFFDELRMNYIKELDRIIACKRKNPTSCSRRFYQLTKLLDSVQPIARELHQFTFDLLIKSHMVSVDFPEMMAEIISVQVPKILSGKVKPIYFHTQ
Summary of the method: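 Inhibition of R1881 (0.5 nM final) induced reporter signal was measured in human MDA-kb2 cells; note the MMTV promoter also responds to GR. Exposure lasted 16 hr at 37C.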

SMILES | Potency [1] | Potency [2] | Potency [3] | Potency [4] | outcome [5] | outcome [6] | outcome [7] | Potency [8] | outcome [9] | outcome [10] | outcome [11] | Potency [12] | outcome [13] | Potency [14] | Potency [15] | Potency [16] | Potency [17] | Potency [18] | Potency [19]
CCCCCCCC(=O)N(C)C | inactive | inactive | inactive | inactive | inactive | inactive | inactive | inactive | inactive | inactive | inactive | inactive | inactive | – | – | – | – | – | –
C=CC(=O)OCCOCCOCC | inactive | inactive | inactive | inactive | inactive | inactive | inactive | – | inactive | inactive | – | inactive | inactive | inactive | inactive | inactive | inactive | – | –
O=C(O)CCC(=O)Nc1ccc(S(=O)(=O)Nc2nccs2)cc1 | inactive | inactive | inactive | inactive | inactive | inactive | inactive | inactive | inactive | inactive | – | inactive | inactive | – | – | inactive | – | inactive | –
COc1ccc2cc(CCC(C)=O)ccc2c1 | inactive | inactive | inactive | inactive | inactive | inactive | inactive | inactive | inactive | inactive | – | – | inactive | inactive | inactive | inactive | inactive | inactive | –
O=C1CCCc2c(O)cccc21 | inactive | inactive | inactive | – | inactive | inactive | inactive | inactive | inactive | inactive | inactive | inactive | inactive | 9.52 µM (active) | – | inactive | inactive | – | inactive
